The source made the active and inactive calls. How the source made its calls: active means hit-call score of the fitted dose curve at least 0.9, where 1 is the maximum; inactive means score below 0.9.
Assay: APR_HepG2_MitoMass_24hr: Apredica 24-hour HepG2 Assay for Mitochondrial Mass (AID 2282912)
Conditions: high-content imaging, actives raise or lower the signal
Outline: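 Readout: fluorescence of MitoTracker Red CMXRos (250 nM, added 30 min pre-fixation) in fixed HepG2 cells imaged by HCS. Exposure lasted 24 hr at 0.39–200 uM; increases and decreases were both fitted relative to DMSO.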

Q: With `O=C1c2c(O)cccc2Cc2cccc(O)c21` as the compound, how does the outcome read?
A: The outcome was “inactive”.

Q: With `CCCCCCCC(=O)OC` as the compound, how does the outcome read?
A: Its outcome is “inactive”.

Q: For `CCc1cc(C2=C(C(=O)O)N(c3ccccc3C(F)(F)F)S(=O)(=O)c3ccccc32)cc2c1OCO2`, which outcome is on record?
A: Its outcome is “inactive”.

Q: With `OCC(O)CO` as the compound, how does the outcome read?
A: Its outcome is “inactive”.

Q: With `S=c1[nH]c2ccccc2s1` as the compound, how does the outcome read?
A: Its outcome is “inactive”.

Q: Which outcome does the source give for `CCCCCCCCCC[N+](C)(C)[O-]` here?
A: The outcome was “inactive”.

Q: With `CN(C)CCCN1c2ccccc2Sc2ccc(Cl)cc21` as the compound, how does the AC50 read?
A: Its AC50 is 31 µM (active).

Q: Which AC50 does the source give for `COc1ccc(C(=O)Nc2nc3ccccc3c(NCc3ccccc3)c2C#N)cc1` here?
A: The AC50 was 159 µM (active).

Q: With `CO[C@@H]1COCC[C@@H]1N[C@@H]1CC[C@@](C(=O)N2CCc3ncc(C(F)(F)F)cc3C2)(C(C)C)C1` as the compound, how does the outcome read?
A: The outcome was “inactive”.

Q: With `CS(=O)(=O)c1ccc([C@@H](C[C@H]2CCC(=O)C2)C(=O)Nc2cnccn2)cc1Cl` as the compound, how does the outcome read?
A: The outcome was “inactive”.

Q: Which AC50 does the source give for `COc1ccc(OC(F)(F)F)cc1CN[C@H]1CCCN[C@H]1c1ccccc1` here?
A: The AC50 was 66.7 µM (active).

Q: For `Oc1ccc(O)cc1`, which AC50 is on record?
A: The AC50 was 51.4 µM (active).

Q: For `CN(C)C(=O)NC1(c2ccccc2)CCN(CC[C@@]2(c3ccc(F)c(F)c3)CN(C(=O)c3ccccc3)CCO2)CC1`, which AC50 is on record?
A: Its AC50 is 97.8 µM (active).

Q: For `CN(C)C(=O)NC1(c2ccccc2)CCN(CCC[C@]2(c3ccc(Cl)c(Cl)c3)CCCN(C(=O)c3ccccc3)C2)CC1`, which AC50 is on record?
A: Its AC50 is 15.4 µM (active).

Q: For `NCCOCCOCCN`, which AC50 is on record?
A: Its AC50 is 45.3 µM (active).

Q: With `CCc1nc(N)nc(N)c1-c1ccc(Cl)cc1` as the compound, how does the outcome read?
A: Its outcome is “inactive”.

Q: For `CC(C)(O)c1ccc(CNC(=O)c2cccnc2Oc2ccc(F)cc2)cc1`, which outcome is on record?
A: The outcome was “inactive”.

Q: With `Nc1nc(Cl)nc2c1ncn2[C@H]1C[C@H](O)[C@@H](CO)O1` as the compound, how does the AC50 read?
A: Its AC50 is 0.243 µM (active).

Q: For `CN(C)CCCN(C)CCCN(C)C`, which outcome is on record?
A: The outcome was “inactive”.

Q: Which outcome does the source give for `Cc1cc(SC2=C(O)C[C@@](CCc3ccc(N)cc3)(C(C)C)OC2=O)c(C(C)(C)C)cc1CO` here?
A: Its outcome is “inactive”.

Q: Which AC50 does the source give for `CCCCc1nc2cccnc2n1Cc1ccc(-c2ccccc2-c2nnn[nH]2)cc1` here?
A: The AC50 was 28.1 µM (active).

Q: Which outcome does the source give for `OCC(CO)n1cnc(-c2ccc(F)cc2)c1-c1ccnc(Oc2ccccc2)n1` here?
A: The outcome was “inactive”.

Q: With `c1ccc2occc2c1` as the compound, how does the outcome read?
A: The outcome was “inactive”.

Q: Which outcome does the source give for `CCCCC(CC)COC(=O)CCCCCCCC(=O)OCC(CC)CCCC` (centres undefined) here?
A: The outcome was “inactive”.

Q: For `CC(C)(C)c1ccccc1`, which outcome is on record?
A: The outcome was “inactive”.

Q: Which outcome does the source give for `COC(=O)CCC(=O)OC` here?
A: Its outcome is “inactive”.

Q: Which outcome does the source give for `CCCCC(CC)COP(=O)(OCC(CC)CCCC)OCC(CC)CCCC` (centres undefined) here?
A: Its outcome is “inactive”.

Q: For `COC(=O)CCCC(=O)OC`, which outcome is on record?
A: Its outcome is “inactive”.

Q: Which outcome does the source give for `O=C(O)c1[nH]n(-c2ccc(S(=O)(=O)O)cc2)c(=O)c1N=Nc1ccc(S(=O)(=O)O)cc1` here?
A: The outcome was “inactive”.

Reference: PubChem BioAssay (EPA / NIEHS)
